The source made the active and inactive calls. Rule for the calls: active = hit-call score of the fitted dose curve at least 0.9, where 1 is the maximum; inactive = score below 0.9.
read-out: Cytochrome P450 3A4 (Homo sapiens) (UniProt P08684); assay: LTEA_HepaRG_CYP3A4: Life Technologies and Expression Analysis (LTEA) Assay for CYP3A4 using HepaRG (AID 2283487); conditions: mRNA level, 48 h; actives raise or lower the signal
Experimental: LTEA_HepaRG is a cell based, multiplexed-readout assay that uses HepaRG, a human liver cell line, with measurements taken at 48 hours after chemical dosing on a 96-well plate.LTEA_HepaRG_CYP3A4 is one of 102 assay component(s) measured in the LTEA HepaRG cell culture assay. It is a marker of NR mediated metabolism.Data from the assay component LTEA_HepaRG_CYP3A4 was analyzed into 1 endpoint. This assay endpoint, LTEA_HepaRG_CYP3A4, was analyzed with bidirectional fitting relative to DMSO as the negative control and baseline of activity. Using a type of inducible reporter, measures of mRNA induction for gain or loss-of-signal activity can be used to understand regulation of transcription factor activity. To generalize the intended target to other relatable targets, this assay endpoint is annotated to the cyp intended target family, where the subfamily is xenobiotic metabolism.
A total of 1060 chemcials from the ToxCast library were tested in eight-point concentration-response experiments. Cell culture and cytotoxicity assays were conducted at Thermo Fisher Scientific's Custom Services facility (Madison, WI). A single lot of human HepaRG cells (Thermo Fisher Scientific, Frederick, MD) was used for the cell culture experiments. 96-well format collagen type I coated plates of human HepaRG cells were prepared using established methods. Briefly, cryopreserved HepaRG cells were thawed, plated at a density of approximately 100,000 cells/well in HepaRG Thaw, Plate, and General Purpose media (HPRG770, Thermo Fisher Scientific), and incubated for 48 hours. 0.5% DMSO was selected as vehicle control to balance the requisite need of DMSO in HepaRG cultures to maintain differentiation (for example, baseline metabolism, proportions of hepatocytes vs. cholangiocytes), while enabling further hepatic receptor pathway activation (for example, PXR and CAR) in response to chemical exposure. 48 hours after plating, the culture medium was replaced with HepaRG Serum-Free Incudtion Media. Cells were exposed to each test chemical in duplicate and maintained in CO2 incubators for another 48 hours. Chemical plates were thawed to room temperature and 200x concentrations of treatment groups were prepared. 8-point conentration-reponse curves were made with the highest exposure at 100 uM, followed by half-log dilutions, all in 0.5% DMSO. Each test plate contained variouse controls, induction positive controls (1mM phenobarbital), cytotoxicity positive controls ([…] aflatoxin B1), vehicle controls (0.5% DMSO), and total lysis controls (0.5% DMSO). Cell morphology images were taken using an Essen IncuCyte FLR automated microscope, with six 96-well plates imaged in about 24 minutes. Images were captured and exported and JPEG files. Spent culture media was transfered to black-well plates for the LDH assay, and remaining media was sorted at -80 C for later use. Cells were treated with RLT buffer and frozen until shipped for gene expression analysis. Total RNA was isolated from the cell suspension in 75 uL of Buffer RLT (Qiagen, Germantown, MD 20874) by Quintiles/Expression Analysis (Durham, NC) using a custom isolation procedure. Total RNA from each plate well was transferred to a preamplification plate. Fluidigm's 96.96 Dynamic ArrayTM (Fluidigm, Amsterdam, the Netherlands) technology was used for gene expression analyses by quantitative reverse transcription polymerase chain reaction (qRT-PCR, performed by Quintiles/Expression Analysis, Durham, NC)89. Standard TaqManTM Assays (Applied Biosystems/ThermoFisher Scientific, Foster City, CA) were used to assess the expression of 93 genes selected based on their selectivity and sensitivity to important hepatic receptors known to be modulated by environmental chemicals; importance in human hepatocyte functionality; and hepatotoxicity. […]

Sequence of Cytochrome P450 3A4 (Homo sapiens) (P08684 whole entry, looked up): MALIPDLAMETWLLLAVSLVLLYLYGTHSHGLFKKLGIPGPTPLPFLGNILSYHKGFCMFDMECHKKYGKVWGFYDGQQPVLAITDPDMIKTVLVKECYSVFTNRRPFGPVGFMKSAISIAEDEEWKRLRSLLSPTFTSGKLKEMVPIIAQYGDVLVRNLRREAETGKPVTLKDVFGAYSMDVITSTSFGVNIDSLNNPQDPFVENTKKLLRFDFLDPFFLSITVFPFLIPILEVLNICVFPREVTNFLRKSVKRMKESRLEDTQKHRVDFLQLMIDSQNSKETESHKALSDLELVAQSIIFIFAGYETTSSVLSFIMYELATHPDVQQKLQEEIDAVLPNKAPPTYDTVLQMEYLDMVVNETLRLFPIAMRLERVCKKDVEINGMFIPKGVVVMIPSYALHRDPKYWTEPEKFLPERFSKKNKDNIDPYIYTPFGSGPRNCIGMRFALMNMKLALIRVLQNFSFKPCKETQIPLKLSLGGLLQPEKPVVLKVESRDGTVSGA

Row | Structure (SMILES) | AC50 | outcome
1 | CNC(=O)Oc1cccc2c1OC(C)(C)C2 | 6.81 µM (active) | –
2 | Cc1ccc(N=C=O)cc1N=C=O | – | inactive
3 | CO[C@@H]1[C@H](OC(=O)NC(=O)CCl)CC[C@]2(CO2)[C@H]1[C@@]1(C)O[C@@H]1CC=C(C)C | – | inactive
4 | O=[N+]([O-])C(Br)(CO)CO | – | inactive
5 | c1ccc2c(c1)oc1ccccc12 | – | inactive
6 | CS(=O)(=O)NC(=O)c1cc(Oc2ccc(C(F)(F)F)cc2Cl)ccc1[N+](=O)[O-] | 1.23 µM (active) | –
7 | CCC12COCN1COC2 | – | inactive
8 | Oc1ccccc1Cl | – | inactive
9 | Nc1ccc(Cc2ccc(N)cc2)cc1 | – | inactive
10 | CC(C)(O)c1cnn2c(-c3ccc(F)c(-c4c(F)cccc4C#N)c3)cnc2n1 | 0.263 µM (active) | –
11 | Nc1cc(Cl)cc(C(=O)O)c1Cl | – | inactive
12 | Brc1ccc(Oc2ccccc2)cc1 | – | inactive
13 | OCCCBr | – | inactive
14 | OCCOCCO | – | inactive
15 | O=P(OCCCl)(OCCCl)OCCCl | – | inactive
16 | c1ccc(NNc2ccccc2)cc1 | – | inactive
17 | O=C(Oc1ccc(Br)cc1)N1CCN2CCC1CC2 | 33.3 µM (active) | –
18 | COC(=O)c1ccccc1N | – | inactive
19 | CCOC(=O)[C@]1(c2ccccc2)Oc2ccccc2[C@@H]1N | 80 µM (active) | –
20 | ClC1=C(Cl)[C@]2(Cl)[C@H]3[C@H]([C@@H]4C=C[C@H]3C4)[C@@]1(Cl)C2(Cl)Cl | 4.36 µM (active) | –

Row | Structure (SMILES) | AC50 | outcome
21 | Cn1cc(-c2ccccc2)c(=O)c(-c2cccc(C(F)(F)F)c2)c1 | 2.92 µM (active) | –
22 | CCCCOC(=O)c1ccccc1C(=O)OCc1ccccc1 | – | inactive
23 | Clc1ccc(C(c2ccc(Cl)cc2)C(Cl)Cl)cc1 | 10 µM (active) | –
24 | CC(C)(C)C(O)(CCc1ccc(Cl)cc1)Cn1cncn1 (stereo not given) | 2.86 µM (active) | –
25 | Nc1ccc(Cl)cc1N | 19.7 µM (active) | –
26 | O=C(N[C@H](c1ccccc1)[C@@H]1CN2CCC1CC2)c1c(Cl)ccc(C(F)(F)F)c1Cl | 81.2 µM (active) | –
27 | Clc1ccccc1Cl | – | inactive
28 | CCN(CC)N=O | – | inactive
29 | O=C1CCCO1 | – | inactive
30 | CN(C)C(=O)Nc1ccc(Cl)cc1 | – | inactive
31 | CC(C)N(Cc1ccccc1)C(=O)C(C)(C)C | 3.44 µM (active) | –
32 | CCOc1cccc(C2(N3CCN(c4ccccc4)CC3)CCC(C)CC2)c1 (stereo not given) | – | inactive
33 | Cc1ccc(N)c(N)c1 | – | inactive
34 | O=C(O)C1C2CCC(O2)C1C(=O)O (stereo not given) | 79.7 µM (active) | –
35 | C[C@]12C=CC3=C4CCC(=O)C=C4CC[C@H]3[C@@H]1CC[C@@H]2O | 0.458 µM (active) | –
36 | Cc1cc(N=Nc2ccccc2C)ccc1N | 2.94 µM (active) | –
37 | Oc1ccc2ccc3cccc4ccc1c2c34 | – | inactive
38 | c1ccc(C2CO2)cc1 (stereo not given) | – | inactive
39 | CN(C)c1ccccc1 | – | inactive
40 | Nc1ccc([N+](=O)[O-])cc1 | – | inactive
